Assay [1] has as its target Calcium and integrin-binding protein 1 (Homo sapiens) (UniProt Q99828). Put plainly: Primary qHTS for Identification of Calcium Integrin Binding Protein 1 (CIB1) Competitor (AID 1508620).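 Note: GST tagged CIB1 binding a fluorescein labelled alphaIIb integrin peptide tracer; top concentration of the series differs between compounds.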 In outline: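 Fluorescence polarization competition: CIB1-GST (1 uM final) preincubated with compound 15 min at room temperature, then FITC-labeled alphaIIb peptide (100 nM final) added for another 15 min. Polarization read at Ex 480/Em 540.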
(In general: Quantitative high-throughput screening tests each substance at several concentrations.)

A short description of assay [2]: Primary qHTS for inhibitors of nuclear receptor binding SET domain protein 2 (NSD2) in an isogenic RCH-ACV NSD2 p.E1099K mutant (9B) (AID 1645876). Note: nearly all actives have a fitted effect of over 70% in size. Note: potency is the fitted concentration of half-maximal effect.
Assay [3] in a line: Counterscreen qHTS for small molecule stabilizers of the endoplasmic reticulum resident proteome: GLuc-NoTag assay (AID 1508627). In outline:
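Secreted GLuc lacking the SERCaMP modification is measured in SH-SY5Y cells exposed to compound for 19 h and then to thapsigargin (100 nM, 4 h) to deplete ER calcium; hits retested at 11 concentrations, up to 76.6 uM.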
On the technique in general: The purpose of a counterscreen is to sort out artefacts and off-target activity.

The nature of assay [4]: Cell Viability qHTS for small molecule stabilizers of the endoplasmic reticulum resident proteome (AID 1508629).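 Note: human SH-SY5Y neuroblastoma cells carrying the GLuc-SERCaMP reporter; compound exposure about 46 h in total before the viability read.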 Particulars: cell viability counter-screen, 100 nM thapsigargin for final 4 h.
The nature of assay [5]: Confirmatory qHTS for small molecule stabilizers of the endoplasmic reticulum resident proteome: Secreted ER Calcium Modulated Protein (SERCaMP) assay (AID 1508628).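 Note: SH-SY5Y cells given compound 16 h then thapsigargin 100 nM for 4 h; nearly all actives have a fitted effect of over 40% in size.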 In outline:
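GLuc-SERCaMP-expressing SH-SY5Y cells, pretreated 16 h with compound, are challenged with thapsigargin to empty ER calcium stores; after 4 h, coelenterazine is added directly to the medium and luminescence is imaged.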

Assay [6] in a line: Cytotoxicity counterscreen for inhibitors of SARS-CoV-2 cell entry (AID 1645845; calls by dose curve; note: nearly all actives have a fitted effect of over 50% in size). The following applies: outcome: dose series up to 57.1 µM unless noted. In outline:
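After a 15 min room-temperature ATPLite 1step step, luminescence reflected ATP remaining in HEK293-ACE2 cells exposed to compound for 1 h plus 48 h at 37 C, with percent activity set by cell and no-cell controls.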

Assay [7] can be described thus: Primary qHTS to identify inhibitors of SARS-CoV-2 cell entry (AID 1645846; calls by dose curve; note: potency is the fitted concentration of half-maximal effect; nearly all actives have a fitted effect of over 45% in size). Particulars: activity change, negative = inhibition: at 57.1 µM (top of the series) unless noted. In outline: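 Using luciferase-reporting pseudoviruses carrying Wuhan-Hu-1 spike, the screen tracks entry into stably ACE2-expressing cells over 48 hr. Activity is expressed relative to spike particles versus particles lacking any fusion protein.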

The values that follow come from PubChem BioAssay (NCATS).

Several values for one entry are separate records, joined by “and”; a condition that tells them apart may be missing. Equal values may be shown once. Results filed as inconclusive are left out. Entries that show only a call come without a potency. A number with no mark means an inactive call. Activity calls are given as the source filed them. Unless noted, calls come from the whole dose curve; as a rule, active = well fitted curve in the direction sought with a large enough effect; inconclusive = small, poorly fitted or top-dose-only effect, or another doubt; inactive = no such curve, though single readings can be large; an effect the other way counts as inactive or inconclusive.

Chain of Calcium and integrin-binding protein 1 (Homo sapiens) (Q99828 whole entry, looked up): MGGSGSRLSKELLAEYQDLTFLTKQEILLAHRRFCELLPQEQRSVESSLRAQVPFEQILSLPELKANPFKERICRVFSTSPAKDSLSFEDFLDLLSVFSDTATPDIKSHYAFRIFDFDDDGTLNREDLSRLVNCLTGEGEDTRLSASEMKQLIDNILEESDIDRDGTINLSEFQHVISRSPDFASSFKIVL

Consider `CC(C)C1(OO)C=C2C(=O)CC3C(C)(C(=O)O)CCCC3(C)C2CC1` (stereo unspecified), for which the Potency result in assay [1] and in assay [2] was “inactive” each time.

As for `C=C[C@H]1CN2CC[C@H]1C[C@@H]2[C@@H](O)c1ccnc2ccccc12`, the Potency entry in assay [1] and in assay [2] was “inactive” each time. In the case of `CO[C@@H]1[C@H](O)[C@@H](O[C@@H]2C[C@H]3CC[C@@H]4C(CC[C@]5(C)[C@@H](C6=CC(=O)OC6)CC[C@]45O)[C@@]3(C)[C@H](O)C2)O[C@H](C)[C@@H]1O[C@@H]1O[C@H](CO)[C@@H](O)[C@H](O)[C@H]1O` (stereo partly specified), the Potency result in assay [1] is “inactive”. Also, the Potency in assay [2] is 0.121 µM (active). For the compound `C=C(CO)C(=O)O[C@H]1C/C(C)=C/CC/C(CO)=C/[C@H]2OC(=O)C(=C)[C@H]12`, the Potency entry in assay [1] and in assay [2] was “inactive” in each case. As for `COC(=O)C1(C)CCC(O)C2(C)c3c(O)cc(C(C)C)cc3C(O)C(OC(C)=O)C12` (stereo unspecified), the Potency result in assay [1] and in assay [2] was “inactive” in each case. In the case of `C/C=C(\C)C(=O)OC1CC2C(C)(C)OC(=O)CC(OC(C)=O)C2(C)C2CC(OC(=O)C(C)C)C3(C)C(c4ccoc4)CC4OC43C12C` (stereo unspecified), the Potency result in assay [1] and in assay [2] was “inactive” throughout.

As to `CC[C@H]1CN2CC[C@H]1C[C@H]2[C@H](O)c1ccnc2ccc(OC)cc12`, the Potency entry in assay [1] and in assay [2] was “inactive” in each case. With `CCN1C[C@]2(COC(=O)c3ccccc3N3C(=O)C[C@H](C)C3=O)CC[C@H](OC)[C@@]34[C@@H]5C[C@H]6[C@H](OC)[C@@H]5[C@](O)(C[C@@H]6OC)[C@](O)([C@@H](OC)[C@H]23)[C@@H]14`, the Potency result in assay [1] and in assay [2] was “inactive” throughout.

In the case of `COC1CC(OC2CCC3(C=O)C(CCC4C3CCC3(C)C(C5=CC(=O)OC5)CCC43O)C2)OC(C)C1OC1OC(CO)C(O)C(O)C1O` (stereo unspecified), in assay [1], the Potency result was “inactive”. Moreover, in assay [2], the Potency was 0.0858 µM (active).

On to `CO[C@H]1[C@H](O)[C@H](O[C@H]2CC[C@]3(C)C4CC[C@]5(C)[C@H](C6=CC(=O)OC6)CC[C@]5(O)C4CC[C@@H]3C2)O[C@@H](C)[C@@H]1O` (stereo partly specified), for which the Potency entry in assay [1] was “inactive”. Further, the Potency in assay [2] is 0.0224 µM (active).

For `Cc1cc(C)cc(C(=O)OC2C[C@H]3CC[C@@H](C2)N3C)c1` (stereo partly specified), the call in assay [3] was inactive. For `O[C@H]1[C@H]2[C@H](O)CCCN2C[C@H]1O`, in assay [3], the compound was classed as inactive. Further, the max response in assay [4] is 13.7% and 34.4%.

As to `COc1ccc2c(c1)[C@@]13CCCC[C@H]1[C@@H](C2)NCC3`, the Potency result in assay [5] was “inactive”. As for `C[C@]12CC[C@H]3[C@@H](CC[C@@]45O[C@@H]4C(O)=C(C#N)C[C@]35C)[C@@H]1CC[C@@H]2O`, the compound was called inactive in assay [6]. Take `O=C1OC2(c3cc(Br)c(O)cc3Oc3c2cc(Br)c(O)[c]3[Hg])c2ccccc21` (stereo unspecified): the Potency in assay [7] is 10 µM (active).
